For assay [1], the target named is Voltage-gated inwardly rectifying potassium channel KCNH2 (Homo sapiens) (UniProt Q12809). The assay can be described thus: Human Ether-a-go-go-Related Gene (hERG) channel small molecule antagonists: fluorescence cell-based qHTS assay (AID 1671200).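 For activity change, negative = inhibition: hERG-expressing U2OS cells given a thallium stimulus after FluxOR II dye loading.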 Conditions: hERG-U2OS cells, FluxOR thallium flux fluorescence; series mostly up to 76.8 µM. Put shortly:
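Measured: Tl+ flux via fluorescence (480/540 nm) in hERG-expressing U2OS cells after 1 h dye loading at room temperature.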
For orientation: Block of hERG is tested as a sign of cardiac risk.

Assay [2] addresses Cytochrome P450 3A4 (Homo sapiens) (UniProt P08684). In words: Cytochrome P450 Family 3 Subfamily A Member 4 (CYP3A4) small molecule antagonists: luciferase reporter qHTS assay (AID 1671201). The settings on record: P450-Glo CYP3A4 enzyme, luciferin luminescence, 1 h; series mostly up to 115 µM. Put shortly:
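Setup: enzyme-substrate mix, compound pin transfer, 10 min RT. Reaction: NADPH regeneration solution, 1 h RT. Readout: detection reagent stops turnover, luminescence measured after 20 min, expressed in relative luminescence units.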
On the technique in general: In a reporter assay the amount or activity of a reporter protein is the signal.

Assay [3] deals with Cytochrome P450 1A2 (Homo sapiens) (UniProt P05177). In words: Cytochrome P450 Family 1 Subfamily A Member 2 (CYP1A2) small molecule antagonists: luciferase reporter qHTS assay (AID 1671199). Conditions: P450-Glo CYP1A2 enzyme, luciferin luminescence, 1 h; series mostly up to 115 µM. Put shortly: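 Signal from luciferin formed by CYP1A2 from a proluciferin substrate is read as luminescence, expressed in relative luminescence units. Compounds sit with enzyme 10 min, NADPH-driven reaction runs 1 h, all at room temperature.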
Sequence of Cytochrome P450 1A2 (Homo sapiens) (P05177 whole entry, looked up): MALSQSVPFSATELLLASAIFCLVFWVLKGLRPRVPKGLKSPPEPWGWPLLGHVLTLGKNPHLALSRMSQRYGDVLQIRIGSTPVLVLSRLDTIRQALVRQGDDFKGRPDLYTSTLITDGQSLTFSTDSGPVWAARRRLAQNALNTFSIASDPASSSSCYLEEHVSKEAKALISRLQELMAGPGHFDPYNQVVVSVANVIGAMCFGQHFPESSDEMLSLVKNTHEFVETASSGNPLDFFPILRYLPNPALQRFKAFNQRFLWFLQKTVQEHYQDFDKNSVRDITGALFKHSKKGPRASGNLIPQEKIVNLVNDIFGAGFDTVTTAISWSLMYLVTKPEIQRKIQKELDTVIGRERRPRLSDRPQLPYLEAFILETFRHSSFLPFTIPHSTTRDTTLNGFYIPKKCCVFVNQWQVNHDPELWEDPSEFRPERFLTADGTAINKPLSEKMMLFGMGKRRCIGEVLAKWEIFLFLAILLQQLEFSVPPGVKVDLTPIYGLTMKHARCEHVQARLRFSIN

This passage reports Potency and activity change, negative = inhibition results from PubChem BioAssay (Tox21).

Records with an inconclusive call do not appear. Values without a mark were called inactive. Activity calls are given as the source filed them. Calls come from the whole dose curve; as a rule, active = well fitted curve in the direction sought with a large enough effect in the repeat runs; inconclusive = weak or mixed curves; inactive = no such curve, though single readings can be large; an effect the other way counts as inactive or inconclusive.
% is set by controls: 0 for no effect and ±100 for the full control effect; potency is the fitted concentration of half-maximal effect.
Note: nearly all actives have a fitted effect of over 50% in size.

Sequence of Voltage-gated inwardly rectifying potassium channel KCNH2 (Homo sapiens) (Q12809 whole entry, looked up): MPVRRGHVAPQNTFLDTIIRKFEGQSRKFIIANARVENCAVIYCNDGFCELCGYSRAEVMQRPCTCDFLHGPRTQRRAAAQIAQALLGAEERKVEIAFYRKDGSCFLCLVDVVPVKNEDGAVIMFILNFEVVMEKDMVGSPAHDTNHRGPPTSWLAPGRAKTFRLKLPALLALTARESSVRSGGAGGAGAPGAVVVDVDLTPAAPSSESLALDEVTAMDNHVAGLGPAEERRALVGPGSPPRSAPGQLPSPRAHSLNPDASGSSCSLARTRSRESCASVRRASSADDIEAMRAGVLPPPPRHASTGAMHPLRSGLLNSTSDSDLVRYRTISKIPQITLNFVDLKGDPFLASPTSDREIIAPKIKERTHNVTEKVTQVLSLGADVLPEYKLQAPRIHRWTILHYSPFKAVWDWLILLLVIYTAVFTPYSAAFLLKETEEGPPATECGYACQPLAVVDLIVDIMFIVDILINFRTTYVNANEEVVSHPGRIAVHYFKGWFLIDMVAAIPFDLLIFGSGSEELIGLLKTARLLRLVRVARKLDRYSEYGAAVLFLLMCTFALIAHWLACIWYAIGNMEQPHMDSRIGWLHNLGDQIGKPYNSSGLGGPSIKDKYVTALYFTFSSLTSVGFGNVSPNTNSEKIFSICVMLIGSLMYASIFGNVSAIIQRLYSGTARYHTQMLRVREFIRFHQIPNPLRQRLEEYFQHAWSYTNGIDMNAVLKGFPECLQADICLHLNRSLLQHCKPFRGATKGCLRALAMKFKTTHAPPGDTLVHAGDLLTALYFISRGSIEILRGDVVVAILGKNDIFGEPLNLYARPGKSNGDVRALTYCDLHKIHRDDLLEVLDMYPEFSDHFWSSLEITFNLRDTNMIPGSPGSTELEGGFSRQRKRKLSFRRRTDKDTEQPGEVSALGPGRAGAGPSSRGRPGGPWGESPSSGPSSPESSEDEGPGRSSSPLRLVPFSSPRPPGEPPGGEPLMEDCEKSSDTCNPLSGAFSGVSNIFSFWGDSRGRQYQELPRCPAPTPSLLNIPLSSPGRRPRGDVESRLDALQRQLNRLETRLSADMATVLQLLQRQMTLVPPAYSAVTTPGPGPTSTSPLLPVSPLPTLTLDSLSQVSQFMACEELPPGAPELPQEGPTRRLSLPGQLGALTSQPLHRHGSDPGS
Sequence of Cytochrome P450 3A4 (Homo sapiens) (P08684 whole entry, looked up): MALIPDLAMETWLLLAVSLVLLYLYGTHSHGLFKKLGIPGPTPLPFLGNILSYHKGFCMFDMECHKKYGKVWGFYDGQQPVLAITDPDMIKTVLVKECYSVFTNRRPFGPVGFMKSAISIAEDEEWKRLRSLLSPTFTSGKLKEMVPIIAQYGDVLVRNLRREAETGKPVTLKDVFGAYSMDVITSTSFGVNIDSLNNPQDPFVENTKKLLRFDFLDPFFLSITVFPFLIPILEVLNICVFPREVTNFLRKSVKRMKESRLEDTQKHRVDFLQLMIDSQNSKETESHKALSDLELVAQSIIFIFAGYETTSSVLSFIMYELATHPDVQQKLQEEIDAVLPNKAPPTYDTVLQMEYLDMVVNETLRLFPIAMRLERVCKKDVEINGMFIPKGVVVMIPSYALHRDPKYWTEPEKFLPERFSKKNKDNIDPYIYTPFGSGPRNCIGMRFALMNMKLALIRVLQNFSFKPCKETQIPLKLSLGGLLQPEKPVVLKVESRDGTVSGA

On to `O=[N+]([O-])c1ccc(F)c(Cl)c1`, for which the Potency result in assay [1] and in assay [2] was “inactive” throughout.

On to `Nc1ccc(NCCO)c([N+](=O)[O-])c1`, for which the Potency in assay [3] is 31.7 µM (active); in assay [2] it was 25.2 µM (active). Moreover, in assay [1], the Potency entry is “inactive”.

For the compound `CC(C)(C)CC(C)(C)c1ccc(Nc2ccc(C(C)(C)CC(C)(C)C)cc2)cc1`, the activity change, negative = inhibition in assay [1] is 0.578% [at 6.97 µM]; in assay [2], -20% [at 10.5 µM].

For `C=CCCC(=O)/C=C/C1C(C)=CCCC1(C)C` (stereo not given), the Potency entry in assay [3] is “inactive”. In assay [2], the Potency was 17.8 µM (active).

As for `CCCCCCCCCCOC(=O)c1ccccc1C(=O)OCCCCCCCC`, the Potency result in assay [3], in assay [1] and in assay [2] was “inactive” in each case.

In the case of `CCCCCC(C)OC(=O)COc1ccc(Cl)c2cccnc12` (stereo not given), the Potency in assay [3] is 5.03 µM (active); in assay [1], 9.77 µM (active); in assay [2] it was 12.6 µM (active).

Turning to `CC(C)(C)c1csc(-c2cc3cc(OCc4ccccc4CC(=O)O)ccc3o2)n1`, the Potency entry in assay [3], in assay [1] and in assay [2] was “inactive” throughout.

As to `Cc1ccc(C(C)C)cc2c(C)ccc1-2`, in assay [1], the Potency entry is “inactive”.

In the case of `COCCOc1cc2cc(C(=O)NC3CCN(C(C)C)CC3)n(CC(=O)Nc3ccc(Cl)cn3)c2cn1`, the Potency entry in assay [1] and in assay [2] was “inactive” each time.

Turning to `CCCCCCC1CCCC(=O)O1` (stereo not given), the Potency result in assay [1] and in assay [2] was “inactive” each time.

With `Oc1c(I)cc(Cl)c2cccnc12`, the Potency result in assay [1] is “inactive”.

With `COc1cccc2c1C(=O)c1c(O)c3c(c(O)c1C2=O)C[C@@](O)(C(C)=O)C[C@@H]3O[C@H]1C[C@H](N)[C@H](O)[C@H](C)O1`, in assay [1], the Potency result is “inactive”.

Take `OCCN1CCN(CCCN2c3ccccc3Sc3ccc(C(F)(F)F)cc32)CC1`: the Potency in assay [1] was 3.38 µM (active).

As to `C=CC(=O)OCCOC(=O)C=C`, the Potency result in assay [3], in assay [1] and in assay [2] was “inactive” each time.

Consider `CCCCCc1ccc(Cl)cc1`, for which the Potency entry in assay [3] and in assay [2] was “inactive” each time.

For `Sc1nc2ccccc2s1`, the Potency entry in assay [1] and in assay [2] was “inactive” throughout.

With `O=c1c(O)c(-c2ccc(O)cc2O)oc2cc(O)cc(O)c12`, the Potency result in assay [1] and in assay [2] was “inactive” each time.

In the case of `Cc1cc(C(C)(C)C)cc(C)c1CC1=NCCN1`, the Potency result in assay [3] and in assay [2] was “inactive” throughout.

Consider `Cc1c(C)c([N+](=O)[O-])c(C(C)(C)C)c([N+](=O)[O-])c1C`, for which the Potency in assay [3] is 20 µM (active). The Potency result in assay [2] was “inactive”.

As to `O=C(O)CN(CCN(CC(=O)O)CC(=O)O)CC(=O)O`, the activity change, negative = inhibition in assay [1] is -1.4% [at 2.72 µM].
